In all, about 330,000 compounds went through this assay and about 4,400 (1.3%) were called active. For the sample, actives were picked, then their nearest neighbours and some compounds at random. Unmarked numbers belong to inactive results.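 Rule for the calls: active = growth inhibition of the mutant yeast at or above 50%; inactive = the rest.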
Test: growth inhibitors of tim23-1 mutant yeast, primary screen, luminescence, uHTS (AID 463212);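 note: temperature-sensitive mutant grown at 25 °C; plate controls were DMSO-treated mutant yeast for no effect and medium wells lacking yeast for full effect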
Conditions: S. cerevisiae tim23-1 growth, BacTiter-Glo luminescence, 24 h; at 20 µM; active compounds read high

Compared with `Cc1c(CN2CCC(n3nccc3NC(=O)CCc3ccccc3)CC2)cnn1C`, `CCOc1ccc(C(CC(=O)O)NC(=O)Cc2ccccc2)cc1OC` (configuration not stated) is lower in inhibition: 3.04% for the first, -3.51% for the second.

Compared with `CCc1noc(C)c1C(=O)Nc1nc(-c2ccccc2)cs1`, `Cc1ccccc1Nc1nc(-c2cccnc2)cs1` is higher in inhibition: 22.5% for the first, 33.4% for the second.

First: CCC(C)OC(=O)C(C)Oc1ccc(-c2ccccc2)cc1 (configuration not stated)
Second: COC(=O)c1ccc(-c2c(-c3ccccc3)ncc3cc(OC)c(OC)cc23)cc1
The inhibition of the first is lower: 3.46% for the first, 18.9% for the second.

First: c1ccc2c(NCC3CCCO3)nc(-c3ccncc3)nc2c1 (configuration not stated)
Second: Clc1cccc(-c2nc(NCC3CCCO3)c3ccccc3n2)c1 (configuration not stated)
The inhibition of the first is lower: 13.1% for the first, 28.9% for the second.

Compared with `O=C(CO/N=C/c1ccc(OC(F)F)cc1)NCc1ccc(F)cc1`, `CCOc1ccc(C(=O)Nc2cccc(SC)c2)cc1` is higher in inhibition: 8.87% for the first, 10.1% for the second.

First: CC(C)(C)Nc1nc(-c2ccccn2)nc2ccccc12
Second: COc1cnc(-c2ccccn2)nc1Oc1ccc(C(C)(C)C)cc1
The inhibition of the first is lower: -51.4% for the first, 41.2% for the second.

Going from `CC(C)(COC(=O)Nc1ccccc1)COC(=O)Nc1ccccc1` to `Cc1ccccc1C(=O)NC(=S)Nc1ccc(N2CCN(C(=O)c3ccccc3)CC2)cc1`, the inhibition falls from 29.8% to -0.446%.

First: O=C(c1ccncc1)N1CCN(S(=O)(=O)c2cccc([N+](=O)[O-])c2)CC1
Second: CCOC(=O)N1CCN(C(=O)c2cn(C)c3ccc(S(=O)(=O)N(CC)CC)cc3c2=O)CC1
The inhibition of the first is higher: 3.41% for the first, 2.29% for the second.

First: CC(Sc1nc2cc(Cl)ccc2s1)C(=O)Nc1ccc2c(c1)OCO2 (configuration not stated)
Second: Cc1ccc(NC(=O)CSc2cccc3cccnc23)c(C)c1
The inhibition of the first is higher: 32% for the first, 19.5% for the second.

Going from `NS(=O)(=O)c1ccc(NC(=S)N2CCCC2)cc1` to `Cc1ccc(S(=O)(=O)NCC(C)NS(C)(=O)=O)cc1` (configuration not stated), the inhibition rises from -14.9% to -7.63%.

Compared with `COc1ccccc1NS(=O)(=O)c1ccc(C)c(C(=O)NNC(=O)c2csc(N3CCOCC3)n2)c1`, `Cc1ccc(C(=O)Oc2ccc(C(=S)N3CCOCC3)cc2)cc1` is higher in inhibition: -7.58% for the first, -1.92% for the second.

Compared with `COC(=O)NNC1=CC(=O)CC(C)(C)C1`, `COC(=O)[C@@]1(C)[C@H]2C(=O)N(Cc3ccccc3)C(=O)[C@H]2[C@H]2CN=C(SCC3CC3)N21` is higher in inhibition: -3.94% for the first, 28.2% for the second.

Going from `O=C(CSc1nnnn1C1CCCC1)N1CCCCC1` to `CCc1noc(C)c1C(=O)N1CCCC(N2CCN(c3ccc(F)cc3)CC2)C1` (configuration not stated), the inhibition falls from 4.13% to -9.74%.

First: C[C@H]1CC[C@]2(O[C@@H](CCO)C[C@@H](O)[C@@H]2O)O1
Second: CC1CCN(C2=NC(=O)/C(=C/c3ccc(O)cc3)S2)CC1
The inhibition of the first is lower: 23.4% for the first, 31.9% for the second.

Compared with `O=C(O)c1ccc(N/N=C/c2cn(-c3ccccc3)nc2-c2cccs2)cc1`, `COc1ccc(-c2nn(-c3ccccc3)cc2/C=N/Nc2ccccn2)cc1OC` is higher in inhibition: 40.4% for the first, 45.7% for the second.

First: O=C(c1ccccn1)c1ncc(C(F)(F)F)cc1Cl
Second: N/C(=N\OC(=O)CCCC(=O)O)c1ncc(C(F)(F)F)cc1Cl
The inhibition of the first is lower: 3% for the first, 9.72% for the second.

First: Cc1cccc(NC(=O)Cn2cc(C(=O)c3ccco3)c3ccccc32)c1
Second: O=C(NCCSc1ncc(-c2ccccc2)[nH]1)c1ccco1
The inhibition of the first is higher: 7.71% for the first, -8.72% for the second.

First: O=C1NC(Cc2ccc(O)cc2)c2nc3ccc(Cl)cc3c(=O)n2-c2ccccc21 (configuration not stated)
Second: Cc1ccc(C(=O)/C=C/c2c(C)nn(-c3ccccc3)c2Cl)cc1
The inhibition of the first is lower: 15% for the first, 36.5% for the second.

Going from `CCOc1ccc(C(C)NC(=O)CN2C(=O)NC3(CCCCC3)C2=O)cc1OCC` (configuration not stated) to `CCOc1cc(/C=C2\SC(N3CCCCC3)=NC2=O)ccc1O`, the inhibition rises from 7.68% to 38.3%.

Going from `CCOCCCNC(=O)Cc1cc(=O)[nH]c(=O)[nH]1` to `CCOC(=O)C1CSC(CC(=O)Nc2ccc(OCC)cc2)C(=O)N1` (configuration not stated), the inhibition rises from -8.09% to 4.52%.

Going from `Cc1cccc(NC(=S)Nc2ccc3cn[nH]c3c2)c1` to `Cc1cccc(NC(=S)NC23CN4CN(CN(C4)C2)C3)c1`, the inhibition rises from -3.63% to 1.34%.

Compared with `Cc1ccc(-n2ncc(C(=O)NC3CC3)c2C2CCN(C(=O)OC(C)(C)C)CC2)c(C)c1`, `CCOC(=O)Nc1ccc2c(c1)N(C(=O)CN1CCN3CCCC3C1)c1ccccc1CC2` (configuration not stated) is lower in inhibition: 13.5% for the first, 11.3% for the second.

Compared with `Cc1nn(-c2ccccc2)c(C)c1/C=C/C(=O)OC(C)C(N)=O` (configuration not stated), `O=C(NC(=S)NC1CCSC1=O)c1ccccc1F` (configuration not stated) is lower in inhibition: 10.4% for the first, -11.9% for the second.

First: COc1ccc(N(CC(=O)NC2CCCCC2)S(=O)(=O)c2c(C)[nH]c(=O)[nH]c2=O)cc1
Second: CC(C)OC(=O)Cn1nc(C(F)(F)F)c2c1CCCC2
The inhibition of the first is higher: 6.85% for the first, -5.77% for the second.

Going from `CCOC(=O)N/N=C/c1cccnc1` to `N#Cc1ccc(C(c2ccc(C#N)cc2)n2cncn2)cc1`, the inhibition rises from 4.17% to 9.59%.

With `Cc1cccc(Nc2nc(-c3ccccc3)cs2)n1` the inhibition was 55.1% (active).
In the case of `c1ccc(-c2nc(NCc3ccco3)c3ccccc3n2)cc1`, the inhibition is reported as 53% (active).
In the case of `Cc1ccc(Oc2nc(-c3ccccn3)nc3ccccc23)cc1`, the inhibition is reported as 63.6% (active).
For `Cc1ccc(C(=O)OC2=CC(=O)CC(C)(C)C2)cc1`, the inhibition was 52.8% (active).
For `O=Cc1cn(-c2ccccc2)nc1-c1ccccn1`, the inhibition was 58.8% (active).
With `N/C(=N\OC(=O)Nc1ccc(Cl)c(Cl)c1)c1ncc(C(F)(F)F)cc1Cl` the inhibition was 73.9% (active).
For `CCOc1ccc(C(c2c(C)[nH][nH]c2=O)c2c(C)[nH][nH]c2=O)cc1OCC`, the inhibition was 54.5% (active).
With `Cc1cccc(NC(=S)Nc2ccc(Cl)c(Cl)c2)c1` the inhibition was 60.8% (active).
For `Cc1nn(-c2ccccc2)c(Cl)c1/C=C/C(=O)c1ccc(O)cc1`, the inhibition was 50.6% (active).
With `CCOc1cc(/C=C2\SC(N3CCCC(C)C3)=NC2=O)ccc1O` (configuration not stated) the inhibition was 51.4% (active).
In the case of `O=C(CSc1cccc2cccnc12)N/N=C/c1cccnc1`, the inhibition is reported as 52.9% (active).
For `Cc1ccccc1C(=O)NC(=S)NC1CC1`, the inhibition was 56.1% (active).

— PubChem BioAssay AID463212 (Sanford-Burnham Center for Chemical Genomics, 2010)
